# BRCA1 expr up – activators of BRCA1 expression; MCF7-BRCA1-FFLuc reporter, luminescence, 48 h; response scale: scaled: vehicle 0%, 10 µM genistein 100%; Potency, µM (highest dose often 46.1 µM), hits mostly activators; 1.1% of 380,000 active; AID 624202; note: nearly all actives have a fitted effect of over 80% in size
#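 Quantitative HTS in MCF7 cells stably reporting BRCA1 expression via firefly luciferase. Compound treatment lasts 48 h at 37 °C in phenol-red free MEM. Activation is expressed relative to genistein at 10 microM and DMSO.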
# EPAC2 antagonist – EPAC2 (human) antagonism | 0.18% of 360,000 active | EPAC2 GEF exchange of Rap1B-BODIPY-GDP, fluorescence | AID 720708 | Potency, µM (highest dose often 114 µM), usual class: inhibitors | Q8WZA2; note: nearly all actives have a fitted effect of over 45% in size
# EPAC1 antag – EPAC1 (human) antagonism. 0.14% of 360,000 active. AID 720709. EPAC1 GEF assay, Rap1b-BODIPY-GDP exchange fluorescence. Potency, µM (highest dose often 115 µM), most hits filed as inhibitors; note: nearly all actives have a fitted effect of over 50% in size
# EPAC2 agonist – agonists of human EPAC2 (RAPGEF4); 0.079% of 360,000 active; Potency, µM (series often up to 154 µM), actives largely listed as activators; Q8WZA2; EPAC2 activation, biochemical qHTS; response scale: 100% = 6.5 mM cAMP response; note: nearly all actives have a fitted effect of over 50% in size
#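 Compounds were added across a concentration range to EPAC2 (100 nM), RAP1B-BODIPY-GDP (250 nM) and GDP (50 uM). After 5 min at room temperature, fluorescence was recorded at 5-min intervals for 30 min.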
# RGS4 inhibitor – blocks human RGS4-accelerated GTP hydrolysis. AID 504845. P49798. Transcreener GDP fluorescence polarization, RGS4-accelerated GTP hydrolysis. Potency, µM (titrated, usually from 114 µM), usual class: inhibitors. 0.039% of 390,000 active; note: nearly all actives have a fitted effect of over 75% in size
#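 MLSMR compounds (23 nl, pin-transferred) preincubated 10 min at room temperature with a 500nM (2x) first reagent, then RGS4 at 900nM (2x) plus Transcreener GDP mix added; fluorescence polarization (620/688 nm) read before and after 90 min at 30 °C.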
# EPAC1 ag – activates human EPAC1 exchange factor; 0.073% of 360,000 active; EPAC1 agonist qHTS, biochemical assay; response scale: 100% = response to 6.5 mM cAMP; Potency, µM (series often up to 154 µM), hits mostly activators; AID 720707; O95398; note: nearly all actives have a fitted effect of over 60% in size
#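 Nucleotide exchange assay: 100 nM EPAC1 with 250 nM Rap1B loaded with BODIPY-GDP and 50 uM GDP, room temperature. Fluorescence (480/540 nm) read every 5 min for 30 min; signal change normalized to 6.5 mM cAMP as full agonist.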
# Numbers stand for hits; i = inactive; ? = inconclusive; nt = no result given; [ ] = another dose, or the depositor's remark. This is a sample that favours compounds with a hit; in the whole collection about 1.3% have one here. Calls come from the whole dose curve; as a rule, active = well fitted curve in the direction sought with a large enough effect; inconclusive = small, poorly fitted or top-dose-only effect, or another doubt; inactive = no such curve, though single readings can be large; an effect the other way counts as inactive or inconclusive.
SMILES,BRCA1 expr up,EPAC2 antagonist,EPAC1 antag,EPAC2 agonist,RGS4 inhibitor,EPAC1 ag
NC(=O)C1CCN(Cc2ccc(OCc3ccccc3)cc2)CC1,11µM,i,i,i,i,i
CC[n+]1c(/C=C/C=C/N(C(C)=O)c2ccccc2)sc2cc(OC)ccc21,i,i,i,?,?,100µM
CNc1nc(C(=O)O)nc(N2CCOCC2)n1,i,i,i,i,i,i
Cc1cccc(C(=O)NC2CCCCCCC2)c1,?,i,i,i,i,i
COc1ccc(OCc2nc3ccccc3n2Cc2ccc(C(C)(C)C)cc2)cc1,4.5µM,nt,nt,nt,i,nt
CC(=O)Nc1nnc(COc2ccc(Cl)cc2)s1,4.47µM,i,i,i,i,i
O=C(O)c1ccc(CSc2nnc(SCc3ccccc3)s2)cc1,i,i,i,i,i,i
CN(C)/C=C1\N=C(c2ccccc2)OC1=O,i,i,i,i,i,i
CCc1cccc(CC)c1N1C(=O)C2=C(SCCCS2)C1=O,i,i,i,112µM,nt,100µM
O=C(c1cc(-c2ccccc2)on1)N1CCCCCC1,1.8µM,i,?,i,i,i
COc1cc(C(=O)OCC(=O)Nc2ccc(S(=O)(=O)NC3=NCCCCC3)cc2)cc(OC)c1OC,i,i,i,i,i,i
CC(C)C(=O)Nc1cccc(COc2cccc(CN(Cc3ccccc3)C(=O)OC(C)(C)C)c2)c1,i,i,i,i,i,i
COc1ccc(/C=C/C(=O)OCC(=O)NCCC2=CCCCC2)cc1OC,i,i,i,i,i,i
COc1ccc2c(=O)c(-c3ccc(OC)c(OC)c3)coc2c1,11.2µM,i,i,i,i,i
Cc1nn(C)c(C)c1/C=C/C(=O)c1ccc(Cl)cc1Cl,i,i,i,i,i,i
Cc1cc(C)c(S(=O)(=O)/N=C2/C=C(Sc3ncn[nH]3)C(=O)c3ccccc32)cc1C,i,?,44.7µM,i,i,i
S=c1[nH]nc(-c2c[nH]c3ccccc23)o1,i,i,i,i,i,i
NC(=S)c1ccc[n+]([C@@H]2O[C@@H](COP(=O)([O-])OP(=O)(O)OC[C@H]3O[C@@H](n4cnc5c(N)ncnc54)[C@H](OP(=O)(O)O)[C@@H]3O)C(O)C2O)c1 (some centres not stated),nt,nt,nt,nt,26.7µM,nt
CC(=O)Nc1ccc(N2C(=O)c3cccc4c(O)ccc(c34)C2=O)cc1,i,i,?,112µM,i,89.1µM
O=C(O)c1cccc2c1C(=O)c1ccccc1-2,i,i,i,i,i,i
O=C(CCSc1ccc(Cl)cc1)N1CCCCCC1,12.6µM,i,i,i[15.6 µM],i,i
COc1cc(/C=N/Nc2ccc(Cl)c(C(=O)O)c2)ccc1OC(=O)c1ccco1,i,i,?,i,i,i
Cc1cc(C(=O)CSc2nnnn2C)c(C)n1Cc1ccco1,4.47µM,i,i,i,i,i
COC(=O)c1ccc(COc2cccc(C)c2C)cc1,10µM,i,i,i,i,i
O=C(COc1ccc(S(=O)(=O)N2CCOCC2)cc1)N1CCOCC1,i,i,i,i,i,i
SMILES,BRCA1 expr up,EPAC2 antagonist,EPAC1 antag,EPAC2 agonist,RGS4 inhibitor,EPAC1 ag
COc1cc(/C=C2/OC(=O)c3cc([N+](=O)[O-])ccc32)cc(OC)c1OC,i,i,i,i,i,i
CC[n+]1c(/C=C(\C)OC)sc2ccccc21,i,i,i,i,i,i
O=C(Nc1cccc(C(F)(F)F)c1)c1cccnc1N1CCN(CCO)CC1,i,i,i,i,i,i
Cc1ccnc(SCC(=O)n2c3c(c4ccccc42)CC(C)CC3)n1 (configuration not stated),i,i,i,i,i,i
COc1ccccc1C(=O)Nc1ccc(OCc2cc(=O)n3ccc(C)cc3n2)cc1,nt,nt,nt,nt,i,nt
Cc1nc(NC(=O)Nc2ccc(Cl)cc2)sc1C,5.62µM,i,i,i,i,i
O=C(O)Cc1c(O)ccc2ccccc12,i,i,i,i,i,i
Cc1ccc(/C=C(\CCC(=O)O)c2nc3ccccc3s2)cc1[N+](=O)[O-],i,i,79µM,i,i,i
CCn1c2ccccc2c2cc(NC(=O)N3CCCCC3)ccc21,8.91µM,i,i,i,nt,i
CCOC(=O)N1CCN(S(=O)(=O)c2ccc(F)c(C(=O)Nc3cccc(C)c3C)c2)CC1,i,i,i,i,i,i
Cc1nc(NC(=O)c2cccnc2Cl)sc1C,3.16µM,i,i,i,i,i
CC1CN(S(=O)(=O)c2cccc(C(=O)Nc3ccccc3N3CCCCC3)c2)CC(C)O1 (configuration not stated),i,i,i,i,i,i
Cn1c(COc2ccccc2Br)nc2ccccc21,6.3µM,i,i,i,i,i
Nn1cnnc1N/N=C/c1ccc(Cl)c([N+](=O)[O-])c1,i,i,15.8µM,i,i,i
Cn1/c(=N\NC(=O)c2ccccc2Cl)sc2ccccc21,11µM,i,i,i,i,i
COc1ccc(N=Nc2ccc(CO)cc2)cc1,?,i,i,i,i,i
O=C(CSc1ncccn1)Nc1ccc2c(c1)CCC2,8.9µM,i,i,i,i,i
Cc1onc(-c2ccc(Cl)cc2Cl)c1-c1csc(COc2ccccc2)n1,i,i,i,i,i,i
CC1CCCN(C(=O)CNC(=O)c2cccs2)C1 (configuration not stated),10µM,i,i,i,i,i
O=C(NCCc1c[nH]c2ccccc12)c1cc(Cl)c2c(c1)OCO2,3.55µM,i,i,i,i,i
Nc1c(C(=O)C2CC2)sc2nc(-c3cccs3)cc(C(F)(F)F)c12,i,i,i,112µM,i,i
CC1=Nn2c(nnc2-c2ccccn2)SC1,i,i,i,i,i,i
O=C(Nc1ccc2nc(-c3ccc4nc[nH]c4c3)[nH]c2c1)c1cccs1,i,50.1µM,i,?,i,i
CCOC(=O)Nc1ccc2c(c1)ncn2C1CCCCC1,12.6µM,i,i,i,i,i
COc1ccc(Cc2nc3ccc(C(=O)N4CCC(C(N)=O)CC4)cc3o2)cc1,i,i,i,i,nt,i
SMILES,BRCA1 expr up,EPAC2 antagonist,EPAC1 antag,EPAC2 agonist,RGS4 inhibitor,EPAC1 ag
Cc1cccc(CSc2cn(CC(=O)N3CCCCCC3)c3ccccc23)c1,nt,nt,nt,nt,i,nt
O=C(CNC(=S)NC(=O)C1CCCCC1)c1ccccc1,6.3µM,i,i,i,i,i
CC(=O)CSc1nc2ccccc2s1,12.6µM,i,i,i,i,i
CCCCn1c(N)c(NCCC)c(=O)[nH]c1=O,i,i,i,i,i,i
c1ccc(CN2CCN(c3ncccn3)CC2)cc1,i,i,i,i,i,i
O=[N+]([O-])c1cc([N+](=O)[O-])c2nonc2c1Nc1ccccc1O,i,?,i,i,i,i
CN(C)c1cccc(C(=O)NC2CCCCCC2)c1,10µM,i,i,i,i,i
